Experimental data as given in PubChem BioAssay AID624330 (Southern Research Specialized Biocontainment Screening …, 2012).
In all, about 340,000 compounds went through this assay and about 2,100 (0.62%) were called active.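 The calls were made as follows: active = first-screen hits whose inhibition reached a set limit at any dose in the follow-up dose series; inconclusive = inhibition above the set first-screen limit but never retested; inactive = the rest.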 These entries were drawn from the full list. Measured potencies and affinities stand elsewhere.

Biological target: Rac GTPase-activating protein 1 (Homo sapiens) (UniProt Q9H0H5)
Assay: blockers of MgcRacGAP-driven Rac1 GTP hydrolysis – biochemical, ADP Hunter fluorescence, primary and confirmatory, confirmation (AID 624330);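 also: fluorescence reports GDP produced by GAP-driven GTP hydrolysis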
Settings: MgcRacGAP-stimulated Rac1 GTP hydrolysis, at 30 µM, stronger effect = higher value, GST-tagged Rac1 F28L mutant substrate

Rac GTPase-activating protein 1 (Homo sapiens), sequence (Q9H0H5 whole entry, looked up): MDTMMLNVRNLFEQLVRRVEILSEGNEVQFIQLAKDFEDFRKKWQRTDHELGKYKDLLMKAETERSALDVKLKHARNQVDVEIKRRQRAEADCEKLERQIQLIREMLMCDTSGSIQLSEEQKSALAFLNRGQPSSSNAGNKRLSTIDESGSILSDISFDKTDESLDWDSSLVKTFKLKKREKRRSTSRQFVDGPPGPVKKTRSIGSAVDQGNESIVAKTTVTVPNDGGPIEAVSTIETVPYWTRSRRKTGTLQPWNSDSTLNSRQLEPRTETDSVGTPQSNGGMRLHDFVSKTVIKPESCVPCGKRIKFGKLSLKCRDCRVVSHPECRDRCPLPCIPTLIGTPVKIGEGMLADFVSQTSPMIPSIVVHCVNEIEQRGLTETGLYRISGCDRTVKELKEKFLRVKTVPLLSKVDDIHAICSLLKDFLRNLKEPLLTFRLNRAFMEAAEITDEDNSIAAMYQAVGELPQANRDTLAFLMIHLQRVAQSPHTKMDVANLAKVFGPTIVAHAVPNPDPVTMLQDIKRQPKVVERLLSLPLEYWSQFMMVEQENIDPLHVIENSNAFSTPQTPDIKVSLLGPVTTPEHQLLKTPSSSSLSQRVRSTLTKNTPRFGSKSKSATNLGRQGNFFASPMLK

inhibition, inactive:
O=C(O)c1cccc(N2CCCC2=O)c1 5.07%
COC(=O)c1cccc(N2CCCC2=O)c1 9.18%
O=C(O)c1cccc(N2CCCC2)c1 15.6%
COC(=O)c1cccc(N2C(=O)c3ccccc3S2(=O)=O)c1 0.68%
CCCN(CCC)Cc1c(C(=O)N/N=C/CCc2ccccc2)nnn1-c1nonc1N 11.3%
Nc1ncc2c(n1)CCN(c1ccc([N+](=O)[O-])cc1)C2 7.74%
CC[C@H](C)[C@@H](C(=O)N1CCNCC1)n1cc([C@@H](N)CC(C)C)nn1 0.32%
O=C(O)c1cccc(N/N=C/c2cn(-c3ccccc3)nc2-c2cccs2)c1 3.09%
Cc1ccsc1/C=N/NC(=O)Nc1ccccc1 1.94%
O=C(O)c1cccc(N/N=C/c2cccc3ccccc23)c1 8.13%
CN(C)c1ccc(/C=N/Nc2cccc(C(=O)O)c2)cc1 -3.06%
O=C(O)c1cccc(N/N=C/c2ccc(-c3ccccc3)cc2)c1 -7.28%
CC(C)(C)c1ccc(/C=N/Nc2cccc(C(=O)O)c2)cc1 6.23%
CC(=O)c1ccc(NC(=O)CN2C(=O)NC3(CCc4ccccc43)C2=O)cc1 (stereo not drawn) 1.63%
Cc1ccc(NC(=O)CN2C(=O)NC3(CCc4ccccc43)C2=O)cc1 (stereo not drawn) -6.82%
CCOc1cccc(NC(=O)c2ccc(S(=O)(=O)N3CCCC3)cc2)c1 3.15%
O=S(=O)(c1ccccc1)c1nc(-c2ccco2)oc1NCCCN1CCOCC1 8.7%
O=C(/C=C/c1ccc(Cl)cc1Cl)Nc1cccc(S(=O)(=O)NC2=NCCCCC2)c1 5.67%
Nc1cc(Cl)ccc1Oc1ccccc1 11.6%
Nc1cc(Cl)ccc1Oc1ccc(Cl)cc1 0.58%
COc1ccc(C(=O)COC(=O)CNC(=O)c2ccccc2)cc1F 4.02%
CCOC(=O)c1cnc(SCC(=O)Nc2cc(OC)ccc2OC)nc1N 3.73%
CSCCC(NC(=O)c1ccccc1Cl)C(=O)NCc1ccncc1 (stereo not drawn) 6.71%
CC1CCCN(CCCOc2ccccc2-c2ccccc2)C1 (stereo not drawn) 18.1%
CC1CCCN(CCOc2ccc(Br)cc2)C1 (stereo not drawn) 12%
O=C(/C=C/c1ccco1)NCC1CCCO1 (stereo not drawn) 19.1%
CC(C)(C)C(=O)Cn1c(=O)n(-c2ccc(F)cc2F)c(=O)c2sccc21 13.1%
CNC(=S)N1N=C(c2ccc(C)cc2)CC1c1ccc(OC)c(OC)c1 (stereo not drawn) 2.99%
